# Values joined by “and” are separate entries in the source; they are usually repeats but may differ in a detail not shown here. Identical values can stand only once. Results filed as inconclusive are left out. Active and inactive are the calls of the source.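 Rule for the calls, unless noted: active = compounds killing one labelled cell type while sparing the other, by normalised counts and ratio limits, not self-fluorescent; inactive = the rest.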
# How the values were obtained:
# [1] = hESC survival regulators, cell-based (AID 493140; call rule not given here;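 note: cells exposed to compounds for four days before counting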); conditions: human embryonic stem cell survival screen; stronger effect = higher value
# [2] = liver-stage malaria parasite growth inhibition, primary screen, cell-based, HepG2, luciferase luminescence, HepG2 viability (AID 624349; in the data active = parasite load remaining mostly below about 12%, no sharp cut-off; inactive = mostly above about 10%;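 note: 100% = mean of DMSO negative control wells on the same plate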); conditions: P. berghei liver stage in HepG2, luciferase luminescence, concentration not given here; parasite load remaining: stronger effect = lower value; viability: measured here: HepG2 viability without parasites
# [3] = differential killing of epithelial or mesenchymal cells, primary screen, imaging, PC-3E GFP, TEM4-18 mCherry, co-culture (AID 1345086); conditions: imaging cell counts, at 1 µM; for red/green cell ratio (normalised): actives lie on both sides, counts scaled to control wells, 1 = unselective;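 for all read-outs here: cells exposed to compound for 72 h before imaging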;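 for red/green cell ratio (normalised): normalised mesenchymal count divided by normalised epithelial count so high means epithelial killing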
# [4] = tested on: Aerobactin synthetase IucA (Klebsiella pneumoniae); assay: IucA aerobactin synthetase inhibitors, biochemical, Tocris library, absorbance (AID 1345561; call rule not given here;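 note: 100% = enzyme without compound and 0% = no enzyme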); conditions: purified IucA enzyme assay, absorbance (OD) read-out; stronger effect = lower value;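 tested at 8 µM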
# [5] = growth inhibition of DIPG glioma cells, dose response, cell-based, SU-DIPG-XVII, MIPE5.0, CellTiter-Glo, qHTS (AID 1347060; cut-off not given, nearly all actives have AC50 up to about 26 µM); conditions: SU-DIPG-XVII viability, CellTiter-Glo ATP luminescence
# [6] = growth inhibition of DIPG glioma cells, dose response, cell-based, SU-DIPG-XIII, MIPE4.0, CellTiter-Glo, qHTS (AID 1347061; cut-off not given, nearly all actives have AC50 up to about 37 µM;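 note: cells exposed to compound for 48 hours before readout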); conditions: SU-DIPG-XIII viability, CellTiter-Glo ATP luminescence
# [7] = viability loss in pontine glioma line – cell-based, SU-DIPG-XXV, MIPE5.0, CellTiter-Glo, qHTS, dose response (AID 1347065; cut-off not given, nearly all actives have AC50 up to about 26 µM;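 note: cells exposed to compound for 48 hours before ATP readout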); conditions: CellTiter-Glo ATP luminescence
# [8] = SU-DIPG-VI glioma cell viability, MIPE4.0 library, CellTiter-Glo luminescence, qHTS (AID 1347066; cut-off not given, nearly all actives have AC50 up to about 30 µM;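 note: cells exposed to compound for 48 hours before readout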); conditions: CellTiter-Glo ATP luminescence
# [9] = JHH-DIPG-1 glioma cell viability, MIPE5.0 library, CellTiter-Glo luminescence, qHTS (AID 1347067; cut-off not given, nearly all actives have AC50 up to about 26 µM;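 note: cells exposed to compound for 48 hours before readout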); conditions: JHH-DIPG-1 glioma viability, CellTiter-Glo ATP luminescence
# [10] = SU-DIPG-XXV glioma cell viability, MIPE5.0 library, qHTS (AID 1347068; cut-off not given, nearly all actives have IC50 up to about 30 µM)
# [11] = sensitizers of A549 cells to miR-34 induction, primary screen, imaging, A549 dox-inducible miR-34, nuclei and caspase counts (AID 1347080;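 active = compounds whose cell count with miR-34 switched on is under 0.7 times the count with it off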); conditions: A549 miR-34 inducible, Hoechst nuclei count, 48 h
# [12] = survival rescue of mitochondrial mutant cells in low glucose, primary screen, MELAS cybrids, Rieske KO mouse fibroblasts, CellTiter-Glo (AID 1508586;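 active = mean z-score across replicates of 1.96 or higher in either the MELAS or the Rieske mutant cell line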;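 note: z relative to plate mean and SD of compound and empty wells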)
# [13] = viability rescue of complex I mutant cybrids, primary screen, cell-based, galactose medium, ATP luminescence (AID 1645843;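 active = z-score of at least 1.8 in each of two replicates, scored against plate mean and spread of sample wells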;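 note: positive z means more ATP and so rescue of galactose-driven cybrid death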); conditions: complex I mutant cybrid cells, 72 h, stronger effect = higher value
# [14] = measured here: epithelial PC-3E GFP cell survival
# [15] = measured here: mesenchymal TEM4-18 mCherry cell survival
smiles,measurement,setting,value
O=c1c(O)c(-c2ccc(O)cc2)oc2cc(O)cc(O)c12,survival,[1],7.5 (inactive)
same,parasite load remaining,[2],80.6% (inactive)
same,viability,[2],69.5%
same,red/green cell ratio (normalised),[3],1 (inactive)
same,normalised cell number,[3]; [14],1.03
same,normalised cell number,[3]; [15],1.03
same,remaining activity,[4],107% (inactive)
same,outcome,[5],inactive
same,outcome,[6],inactive
same,outcome,[7],inactive
same,outcome,[8],inactive
same,outcome,[9],inactive
same,outcome,[10],inactive
same,fold change,"[11]; stronger effect = lower value, cell number ratio, induced over uninduced",0.974 (inactive) and 0.869 (inactive) and 0.836 (inactive)
same,fold change,[11]; measured here: relative caspase fold change +Dox/-Dox,0.804 and 0.921 and 1.47
same,cell count,"[11]; measured here: total cells with miR-34 induction, stronger effect = lower value",9050 and 8750 and 6630
same,cell count,[11]; measured here: total cells without miR-34 induction,9290 and 10100 and 7930
same,z-score,"[12]; MELAS cybrid survival, CellTiter-Glo 48 h, stronger effect = higher value",-0.357 (inactive)
same,z-score,"[12]; Rieske KO mouse fibroblast survival, CellTiter-Glo 72 h",0.291
same,z-score,[13],-0.765 (inactive)
NCC1O[C@@H](OC2C(N)C[C@@H](N)C(O)[C@H]2OC2OC(CO)C(OC3OC(CN)[C@@H](O)C(O)[C@H]3N)C2O)C(N)[C@@H](O)C1O (stereo partly drawn),red/green cell ratio (normalised),[3],1.11 (inactive)
same,normalised cell number,[3]; [14],0.9
same,normalised cell number,[3]; [15],0.99
CC(C)[C@H]1COC(=O)N1C(=O)CC(C)N1C(=S)OC[C@H]1c1ccccc1 (stereo partly drawn),red/green cell ratio (normalised),[3],1.05 (inactive)
same,normalised cell number,[3]; [14],1.07
same,normalised cell number,[3]; [15],1.12
CC(=O)O[C@@H]1CC2C(C)(C)C(=O)CC[C@]2(C)C2CC[C@@]3(C)[C@H](c4ccoc4)OC(=O)C4OC43[C@@]21C (stereo partly drawn),red/green cell ratio (normalised),[3],1.03 (inactive)
same,normalised cell number,[3]; [14],0.94
same,normalised cell number,[3]; [15],0.97
Cc1oc(=O)c2c(O)cc(O)c(C)c2c1C,red/green cell ratio (normalised),[3],1.03 (inactive)
same,normalised cell number,[3]; [14],1.11
same,normalised cell number,[3]; [15],1.14
C[C@@H](Oc1ccc(Oc2ccc3ncc(Cl)nc3c2)cc1)C(=O)O,red/green cell ratio (normalised),[3],0.86 (inactive)
same,normalised cell number,[3]; [14],1.19
same,normalised cell number,[3]; [15],1.03
COc1cc([C@@]2(C)[C@@H]3[C@@H](C)CCC[C@@H]3C=C[C@@H]2C)oc(=O)c1C=O,red/green cell ratio (normalised),[3],0.92 (inactive)
same,normalised cell number,[3]; [14],1.06
same,normalised cell number,[3]; [15],0.98
O=C1N[C@@H]2[C@@H](Sc3ccccc3)OC(CO)C(O)[C@@H]2O1 (stereo partly drawn),red/green cell ratio (normalised),[3],0.97 (inactive)
same,normalised cell number,[3]; [14],1
same,normalised cell number,[3]; [15],0.97
CC(CC(=O)N1C(=O)OC[C@H]1c1ccccc1)N1CCOC1=S (stereo partly drawn),red/green cell ratio (normalised),[3],0.87 (inactive)
same,normalised cell number,[3]; [14],1.09
same,normalised cell number,[3]; [15],0.95
NC(=O)c1cc(F)c(F)cc1NC1CC1,red/green cell ratio (normalised),[3],1.15 (inactive)
same,normalised cell number,[3]; [14],1.02
same,normalised cell number,[3]; [15],1.16
C[C@H]1OC(n2cc(F)c(=O)[nH]c2=O)C(O)[C@@H]1O (stereo partly drawn),red/green cell ratio (normalised),[3],0.91 (inactive)
same,normalised cell number,[3]; [14],1.27
same,normalised cell number,[3]; [15],1.16
CC(CC(=O)N1CCOC1=O)N1C(=S)SC[C@H]1c1ccccc1 (stereo partly drawn),red/green cell ratio (normalised),[3],0.8 (inactive)
same,normalised cell number,[3]; [14],1.08
same,normalised cell number,[3]; [15],0.87
C=C[C@@](C)(O)CCC1C(=C)C[C@H](OC(C)=O)C2C(C)(C)CCCC12C (stereo partly drawn),red/green cell ratio (normalised),[3],1.05 (inactive)
same,normalised cell number,[3]; [14],1.03
same,normalised cell number,[3]; [15],1.08
COc1cc(-c2coc3cc(O)c(OC)c(O)c3c2=O)cc(O)c1OC,red/green cell ratio (normalised),[3],0.95 (inactive)
same,normalised cell number,[3]; [14],1.03
same,normalised cell number,[3]; [15],0.98
O=S(=O)([O-])OC[C@H]1O[C@@](COS(=O)(=O)[O-])(O[C@H]2O[C@H](COS(=O)(=O)[O-])[C@@H](OS(=O)(=O)[O-])[C@H](OS(=O)(=O)[O-])[C@H]2OS(=O)(=O)[O-])[C@@H](OS(=O)(=O)[O-])[C@@H]1OS(=O)(=O)[O-].[Al+3].[Na+].[Na+].[O-2].[O-2].[OH-],red/green cell ratio (normalised),[3],0.81 (inactive)
same,normalised cell number,[3]; [14],1.15
same,normalised cell number,[3]; [15],0.93
C/C=C/c1cc2c(c(=O)o1)C(=O)[C@@H](O)[C@H](C)O2,red/green cell ratio (normalised),[3],1.02 (inactive)
same,normalised cell number,[3]; [14],0.9
same,normalised cell number,[3]; [15],0.92
O=C(NCC1O[C@@H](OC2C(NC(=O)c3ccccc3)C[C@@H](NC(=O)c3ccccc3)[C@H](OS(=O)(=O)O)[C@H]2OC2OC(COS(=O)(=O)O)C(OC3OC(CNC(=O)c4ccccc4)[C@@H](OS(=O)(=O)O)[C@H](OS(=O)(=O)O)[C@H]3NC(=O)c3ccccc3)C2OS(=O)(=O)O)[C@H](NC(=O)c2ccccc2)[C@@H](OS(=O)(=O)O)C1OS(=O)(=O)O)c1ccccc1 (stereo partly drawn),red/green cell ratio (normalised),[3],0.97 (inactive)
same,normalised cell number,[3]; [14],0.96
same,normalised cell number,[3]; [15],0.93

# Reference: PubChem BioAssay
